# About 79,000 compounds went through this panel and 15% of them were active in at least one assay; those are over-represented in the sample as a whole. Unmarked numbers belong to inactive results. Calls of active or inactive are those of the source. Cut-off read from the data, not from the text of the source: active = growth inhibition above about 70%; inactive = the rest.
# Tests used:
# [1] = NCI Yeast Anticancer Drug Screen. Data for the rad50 strain (AID 155);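 note: 0% = growth of vehicle-only cultures of the same strain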; settings: S. cerevisiae rad50 strain growth inhibition; at 50.0 µM; hits give high values
# How it was run: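 Compounds were tested on a yeast strain with an engineered DNA damage repair alteration; the reported value is growth inhibition normalised to vehicle treatment.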
# [2] = NCI Yeast Anticancer Drug Screen. Data for the mec2-1 strain (AID 157); settings: S. cerevisiae mec2-1 strain, at 50.0 µM, hits give high values
# How it was run: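 Yeast mec2-1 mutant treated with compound. Readout: growth inhibition vs vehicle controls.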
# [3] = NCI Yeast Anticancer Drug Screen. Data for the sgs1 mgt1 strain (AID 161);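 note: 0% = growth of cultures given vehicle only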; settings: S. cerevisiae sgs1 mgt1 strain, at 50.0 µM, hits give high values
# How it was run: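 Read-out: growth inhibition vs vehicle controls. Cells: mutant yeast strain deficient in DNA damage repair.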
# [4] = NCI Yeast Anticancer Drug Screen. Data for the cln2 rad14 strain (AID 165);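 note: 0% = growth equal to vehicle treated cultures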; settings: S. cerevisiae cln2 rad14 strain, at 50.0 µM, hits give high values
# How it was run: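 cln2 rad14 yeast strain; compound exposure; growth inhibition read vs vehicle controls.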
# [5] = NCI Yeast Anticancer Drug Screen. Data for the bub3 strain (AID 167); settings: S. cerevisiae bub3 mutant strain, at 50.0 µM, hits give high values
# How it was run: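 Growth of a checkpoint-deficient yeast mutant is measured after compound exposure. Values represent inhibition relative to vehicle.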
# [6] = NCI Yeast Anticancer Drug Screen. Data for the mlh1 rad18 strain (AID 175); settings: S. cerevisiae mlh1 rad18 strain growth inhibition; at 50.0 µM; hits give high values
# How it was run: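 Yeast w/ defined DNA-repair lesions; compound exposure; growth vs vehicle controls → % inhibition.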
Structure (SMILES),growth inhibition [1],growth inhibition [2],growth inhibition [3],growth inhibition [4] [%],growth inhibition [5],growth inhibition [6]
COC(=O)CC(C)N(c1cccc(Cl)c1)S(=O)(=O)c1ccc(C)cc1 (stereo unspecified),52.3%,7.1%,76.3% (active),-30.9,24.1%,32.5%
CCOC(=O)n1ccnc1,-6.4%,-5.45%,1.5%,8,9.05%,-2.95%
COc1ccc(/C=C/C(=O)c2ccc3c(c2)OCO3)cc1OC,-15.6%,-14.8%,-45.1%,-6.65,-33.7%,-23.5%
CC(=O)OCC1OC(n2cnc(C(N)=S)c2N)C(OC(C)=O)C1OC(C)=O (stereo unspecified),2.3%,15.8%,11.4%,-10.4,-2.35%,21.2%
COc1ccc(/C=N/N2CN(C(C)C(=O)O)C(O)(CCl)N=C2N)cc1OC (stereo unspecified),0.95%,-8.95%,-3%,-27.4,5.1%,-1.5%
Cc1cc(Br)cc(C)c1NC(=O)C(=O)Nn1c(=S)[nH]c2ccccc2c1=O,-8.55%,-16.1%,-6.15%,12.8,-8.2%,1.3%
O=Cc1cc(N=Nc2ccc(S(=O)(=O)O)cc2)ccc1O,5.8%,-35.5%,-1.45%,14.9,-17.6%,3.6%
O=S(=O)(CC(Br)c1ccccc1)c1ccccc1 (stereo unspecified),44.7%,6.15%,5.05%,-4.3,60.5%,45%
Nc1cccnc1NCC(O)c1ccccc1 (stereo unspecified),1.9%,-13.7%,-9.45%,-12.6,-11.6%,10.6%
CN(CC(N)=O)C(=O)c1cnc2ccccc2c1,9.65%,18.6%,-1.05%,8.05,14.1%,0.4%
C/C(=N\NC(=O)C(N)=O)c1c(O)cc(C)oc1=O,-29.1%,5.2%,11.6%,-23.1,1.8%,15.7%
CN1C2=C(CC3=C1CC(C)(C)CC3=O)C(=O)CC(C)(C)C2,-18.6%,-12.9%,-20.1%,-4.25,-27.6%,-34.7%
CC1Cc2ccc(OCC(O)CO)cc2C1=O (stereo unspecified),7.35%,1.8%,11.1%,15.1,-0.2%,1.7%
CC(=O)C(C)(C)OC(=O)COc1ccc(Cl)cc1,-39%,-2.75%,-9.45%,43.4,32.3%,-24.6%
CCOC(=O)C1(C#N)C(C#N)(C#N)C1(C)CC (stereo unspecified),10.8%,-1.2%,24.8%,-1.1,0.75%,-0.75%
Cc1ccc(S(=O)(=O)CCC(=O)c2ccc([N+](=O)[O-])cc2)cc1,9.35%,20.1%,14.8%,6.65,3.05%,16.9%
CCOC(=O)CCC1CCCO1 (stereo unspecified),-3.6%,-19.1%,-19.9%,-4.8,-6.85%,-1.05%
OCC(O)C(O)C(O)C(O)CNC(CO)(CO)CO (stereo unspecified),9.9%,13.3%,18.6%,-1.45,16.6%,27.5%
CC/C(=N\NS(=O)(=O)c1ccc(C)cc1)c1ccc(Br)cc1,27.4%,-7.2%,-1.6%,-7.3,-3.6%,3.4%
CC(=O)C1=C(O)/C(=C/c2ccccc2)NC1=O,8.05%,5.15%,-6.3%,-35.5,-13.2%,-3.2%
CCCC(=O)Oc1ccc(C(C)(C)C)cc1C,-5.65%,-19.1%,3.4%,-19.3,-0.5%,-8.6%

Structure (SMILES),growth inhibition [1],growth inhibition [2],growth inhibition [3],growth inhibition [4] [%],growth inhibition [5],growth inhibition [6]
C(=C\c1cccc2ccccc12)/c1ccc(-c2ccccc2)cc1,-5.9%,-45%,-0.75%,12.1,-3.45%,5.75%
CC(=O)CC(=O)NCCN(C)C,-23.6%,-43%,-11.2%,5.95,-9.3%,-6.65%
COc1ccc(/C(C)=N/N=C(\C)c2ccc(OC)cc2)cc1,7.45%,-28.1%,32.3%,12.3,17.1%,13.6%
O=C1c2ccccc2S(=O)(=O)c2cc(-c3nn[nH]n3)ccc21,-2.6%,-29.8%,-22.8%,0.6,-13.7%,-48%
CCOC1=C([N+](=O)[O-])C(c2ccccc2)NC1=O (stereo unspecified),10.8%,-0.6%,-3%,15.1,-35.3%,11.7%
CCOC(=O)Cc1cccnc1,-27.6%,-40%,-14.1%,16.5,-12.2%,-3.4%
O=C(CCCC(=O)Nc1ccc2[nH]c3ccccc3c(=O)c2c1)Nc1ccc2[nH]c3ccccc3c(=O)c2c1,12.7%,-8.6%,-0.3%,20.9,-3.55%,2.95%
C/C=C(/C)c1ccccc1,-5.1%,1.8%,-1.1%,10.4,4.55%,24.6%
c1ccc2c3c(ccc2c1)OCCOCCOc1ccc2ccccc2c1-3,76.7% (active),84.8% (active),76.5% (active),8.5,91.9% (active),86% (active)
CCOC(=O)Nc1nc2ccccc2n1CN1CCN(c2ccccc2)CC1,8.4%,7.75%,-8.7%,21.3,45.3%,16.9%
Cc1cccc(OS(=O)(=O)c2ccccc2)c1,34.6%,16.2%,36%,8.1,-6.65%,24.8%
Cc1ccc([B-]23OCC[N+]2(CNC(=O)c2ccccc2O)CCO3)cc1 (stereo unspecified),25.6%,-4.4%,4.1%,3.6,4.05%,12.8%
Cc1ccc(S(=O)(=O)CO)cc1,0.5%,-3.2%,14.3%,-51.5,-27.9%,11%
CC1=C(CCC(C)CO)OC2CC3C4CC=C5CC(O)CCC5(C)C4CCC3(C)C12 (stereo unspecified),19.1%,-0.65%,43.4%,9.95,6.3%,0.85%
COc1ccc(NC(=S)NN)cc1,2.95%,-7.75%,18.9%,-6,13.9%,6.2%
Cc1ccc(Sc2cc([N+](=O)[O-])cc(Sc3ccc(C)cc3)c2Sc2ccc(C)cc2)cc1,22.2%,-24.7%,10.4%,5.25,1.35%,-11.7%
CC(=O)Nc1ccc(S(=O)(=O)NC(=O)NC(C)C)cc1,-4.2%,-26.4%,-2.4%,20,3%,14.3%
COc1ccc(-n2c(C)nc3c(cnn3CN3CCCCC3)c2=O)cc1,4%,-0.95%,-1.25%,-4.05,8.75%,13.5%
O=C(Oc1ccc(C(=O)c2ccccc2)cc1)C(Cl)=C(Cl)Cl,-6.95%,-1.75%,7.7%,-55.8,7.35%,-4%
OC1C/C=C/CCCCC1 (stereo unspecified),-11%,-5.75%,-3.55%,1.95,3.3%,-4.4%

# Source: PubChem BioAssay (NCI)
